hgDAF12 agonist – agonists of H. glycines DAF-12 nuclear receptor; HEK293 GAL4-hgDAF12 UAS-luciferase reporter, agonist luminescence; normalized to butyrate control; activation, % at 6.8 µM; hit rate 1.8% among 370,000;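 active = activation above a cutoff set at the mean of all screened compounds plus 3 SD, cut at about 10% in these data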
DAX1 inh-1 – DAX1 (NR0B1) inhibition, primary screen. hit rate 1.1% among 370,000. AID 652010. inhibition, % at 6.8 µM. HEK293T StAR-luciferase reporter, SF-1/DAX-1 repression relief;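 active = inhibition above the mean over all tested compounds plus 3 SD, cut at about 3.6% in these data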;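 note: higher inhibition means more luminescence from relief of DAX-1 repression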
hcDAF12 agonist – activates DAF-12 receptor from parasite H. contortus; HEK293 hcDAF-12 lit1-tk-luc reporter, luminescence; 0% DMSO, 100% Δ7-dafachronic acid; activation, % at 6.8 µM; hit rate 1.4% among 370,000;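 active = activation above the mean of all tested compounds plus 3 SD, cut at about 5.5% in these data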
ssDAF12 agonist – activators of S. stercoralis DAF-12 nuclear receptor. HEK293 ssDAF-12/GRIP1 lit1-tk-luc reporter, luminescence; % of 3 µM dafachronic acid response. activation, % at 6.8 µM. hit rate 1% among 370,000. AID 652126;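 active = activation above the mean over all tested compounds plus 3 SD, cut at about 0.9% in these data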
DAX1 inh-2 – NR0B1 (DAX1) inhibition; HEK293 Gal4-DAX1 luciferase reporter, luminescence; P51843; inhibition, % at 6.75 µM; hit rate 0.99% among 340,000;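 active = inhibition above the mean over all tested compounds plus 3 SD, cut at about 4.2% in these data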;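 note: inhibition shows as a rise in luminescence from relieved DAX1 repression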
LXR ag – counter-screen for hcDAF-12 agonists: agonists of human LXR-beta; shares compounds with hcDAF12 agonist; HEK293 Gal4-LXR tk-luc reporter, luminescence, 24 h; normalized: DMSO 0%, positive control 100%; activation, % at 6.8 µM; 3,400 tested, under 10 active; AID 743027;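 active = mean percent activation of the reporter above a cutoff set as the average over tested compounds plus their standard deviation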
Target sequence (P55055 whole entry, looked up, the tested form may be a part): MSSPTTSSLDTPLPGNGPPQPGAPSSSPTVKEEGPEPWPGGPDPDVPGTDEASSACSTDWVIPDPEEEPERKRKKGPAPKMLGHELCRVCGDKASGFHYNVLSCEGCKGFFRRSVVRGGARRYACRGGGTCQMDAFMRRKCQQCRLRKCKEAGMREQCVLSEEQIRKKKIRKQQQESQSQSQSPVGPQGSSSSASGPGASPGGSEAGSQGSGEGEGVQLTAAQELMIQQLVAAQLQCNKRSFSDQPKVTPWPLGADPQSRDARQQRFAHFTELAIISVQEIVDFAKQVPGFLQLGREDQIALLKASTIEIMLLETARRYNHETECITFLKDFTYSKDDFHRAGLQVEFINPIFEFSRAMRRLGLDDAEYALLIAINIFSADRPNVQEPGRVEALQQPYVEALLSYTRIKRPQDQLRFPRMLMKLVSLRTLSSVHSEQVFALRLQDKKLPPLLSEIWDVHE
hcDAF12 ag – hcDAF-12 agonism, confirmation assay | hit rate 61% among 3,400 | activation, % at 6.8 µM | shares compounds with hcDAF12 agonist | HEK293 hcDAF-12 lit1-tk-luc reporter, luminescence; % of Δ7-dafachronic acid response | AID 743032;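 active = mean activation across triplicate tests above the threshold derived from the earlier primary screen, cut at about 5.5% in these data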
Large screens that a line does not name were inactive (follow-up assays come after a bar, where shown). A selection: hits, their analogues and other compounds. The true share with any hit is near 4.1%.

Cc1ccc(C(=O)Nc2ncc(Cc3ccccc3)s2)o1	DAX1 inh-1 3.8, hcDAF12 agonist 12 | LXR ag inactive | hcDAF12 ag 8.4
COc1n[nH]c(C(=O)Nc2nc3ccccc3s2)c1[N+](=O)[O-]	hcDAF12 agonist 8.0 | LXR ag inactive | hcDAF12 ag 6.1
C[C@H](O)[C@@H]1CN2CCc3ccc(N4CCOCC4)cc3[C@@H]2C[C@@H]1N(C)C(=O)c1ccco1	none (no result: DAX1 inh-2)
Cc1cc(O)c(C(=O)/C=C/c2ccc(Cl)cc2)c(=O)o1	hcDAF12 agonist 13.2 | LXR ag inactive | hcDAF12 ag inactive
O=C(CCn1c(=S)oc2ccccc21)Nc1cccc(F)c1	hcDAF12 agonist 7.5 | LXR ag inactive | hcDAF12 ag inactive
Cc1cccc(-c2cc3nc4c(c(N5CCC6(CC5)OCCO6)n3n2)CCCC4)c1	none
O=C(NCc1ccccc1)C(c1cc2ccccc2o1)n1c(=O)c(-c2cc3ccccc3[nH]2)nc2ccccc21 (stereo unspecified)	hcDAF12 agonist 9.2, ssDAF12 agonist 1.8 (no result: DAX1 inh-2) | LXR ag inactive | hcDAF12 ag 7.0
COCc1cc(N2CCNC[C@H]2C)ccc1N1CCS(=O)(=O)CC1	none (no result: DAX1 inh-2)
CN(C)c1ccc(P(=O)(Nc2ccccc2)N2CCOCC2)c(NC(=O)c2cccs2)c1 (stereo unspecified)	none
Cc1[nH]n(C(N)=S)c(=O)c1N=Nc1ccc(Br)cc1	hcDAF12 agonist 7.3 | LXR ag inactive | hcDAF12 ag 14
Cc1ccc(O)c(N=CC2=C(O)c3ccccc3C2=O)c1	hcDAF12 agonist 6.8 | LXR ag inactive | hcDAF12 ag inactive
CC1=NN(C(N)=S)C(=O)C1N=Nc1ccc(Br)cc1 (stereo unspecified)	hcDAF12 agonist 9.8 | LXR ag inactive | hcDAF12 ag 12
CCCC(=O)Nc1c(C(=O)OCC)[nH]c2ccccc12	none
C[C@H]1CN([C@@H](C)CO)C(=O)c2cc(C3=CCCC3)cnc2O[C@@H]1CN(C)C(=O)c1ccncc1	none
C=CCn1c(=O)c2ccccc2n2c(SCC(=O)O)nnc12	none
COCCNC(=O)CN1C(=O)NC2(CCOc3ccccc32)C1=O (stereo unspecified)	hcDAF12 agonist 7.2 | LXR ag inactive | hcDAF12 ag inactive
COc1ccc(/C=C2/CN(Cc3ccc(OC)cc3OC)C3=NC(c4ccc5ccccc5c4)CC(=O)N32)cc1 (stereo unspecified)	none (no result: DAX1 inh-1, DAX1 inh-2)
CCOC(=O)c1ccc(/C=C2/C=C(c3ccccc3)N(c3ccc(Cl)c(C(=O)O)c3)C2=O)cc1	hcDAF12 agonist 8.4 | LXR ag inactive | hcDAF12 ag inactive
C/C(CC(=O)Nc1ccc(N(C)C)cc1)=N\NC(=O)c1ccc(F)cc1	none
CCNC(=S)N/N=C/c1c(C)nn(-c2cccc(Cl)c2)c1Cl	none
CCN(CC)CCn1c(NC(=O)c2ccc(C)cc2)nc2ccccc21	hcDAF12 agonist 11, ssDAF12 agonist 1.0 | LXR ag inactive | hcDAF12 ag inactive
CC(C(=O)c1ccccc1)C(O)c1ccccn1 (stereo unspecified)	none
Cc1ccccc1NC(=O)/C(C#N)=C/c1ccc[nH]1	hcDAF12 agonist 10.6 | LXR ag inactive | hcDAF12 ag 8.5
CC(Oc1ccc2c3c(c(=O)oc2c1)CCCC3)C(=O)NCC1CCC(C(=O)O)CC1 (stereo unspecified)	none
O=C1CC(c2ccco2)Sc2nc3ccccc3n21 (stereo unspecified)	hcDAF12 agonist 9.8, ssDAF12 agonist 2.8 | LXR ag inactive | hcDAF12 ag 10
O=C1C(C=Nc2ccccc2)=C(O)c2ccccc21	hgDAF12 agonist 12.5, DAX1 inh-1 4.5, hcDAF12 agonist 15.7, ssDAF12 agonist 1.8 | LXR ag inactive | hcDAF12 ag 10.9
Cc1[nH]c2ccccc2c1-c1csc(N)n1	none
CCCCCNC(=O)C(c1ccncc1)n1c(=O)c(-c2cc3ccccc3[nH]2)nc2ccccc21 (stereo unspecified)	DAX1 inh-1 4.3, hcDAF12 agonist 9.2, ssDAF12 agonist 0.9 (no result: DAX1 inh-2) | LXR ag inactive | hcDAF12 ag 9.9
Cc1c(Cl)cccc1NC(CC(=O)c1ccccc1)C(=O)OCC(=O)c1cccs1 (stereo unspecified)	none
COC(=O)[C@]12C[C@H](CC(=O)NCC34CC5CC(CC(C5)C3)C4)C(=O)N(Cc3cccc4ccccc34)C1=C[C@H](COCc1ccccc1)O[C@@H]2C	none (no result: DAX1 inh-2)
CNCc1ccccc1OCC(=O)Nc1ccccc1	hcDAF12 agonist 7.0 | LXR ag inactive | hcDAF12 ag inactive
COC(=O)CCc1ccc(O)cc1	none
Cc1ccc(-c2nc(N/N=C/c3ccncc3)c3ccccc3n2)cc1	hcDAF12 agonist 15, ssDAF12 agonist 1.1 | LXR ag inactive | hcDAF12 ag 20
COc1ccc(OC)c2nc3c(C(=O)NCCN(C)C)cccc3nc12	hcDAF12 agonist 11.5 | LXR ag inactive | hcDAF12 ag 9.2
O=C1CCOc2cc(OCc3ccccc3)ccc21	hgDAF12 agonist 12.5, hcDAF12 agonist 9.2 | LXR ag inactive | hcDAF12 ag 6.2
Cc1cccc(/N=C/c2c(O)[nH]c3ccccc23)n1	hgDAF12 agonist 12, hcDAF12 agonist 11, ssDAF12 agonist 1.2 | LXR ag inactive | hcDAF12 ag 9.2
CCOC(=O)c1ccc2c(c1)nc(-c1ccccn1)n2CC	hcDAF12 agonist 7.6, ssDAF12 agonist 0.9 | LXR ag inactive | hcDAF12 ag 8.7
CCOC(=O)N1N=C(c2ccc(C)cc2)CC1(O)C(F)(F)F (stereo unspecified)	hgDAF12 agonist 11.2, DAX1 inh-1 4.3, hcDAF12 agonist 8.1 | LXR ag inactive | hcDAF12 ag 8.0
CCc1ccc(N2NC(=O)/C(=C/C=C/c3ccco3)C2=O)cc1	hcDAF12 agonist 7.7 | LXR ag inactive | hcDAF12 ag inactive
Cc1ccc2nc(-c3ccccn3)[nH]c2c1	hcDAF12 agonist 8.7 | LXR ag inactive | hcDAF12 ag inactive
O=C(NN=C(Cc1ccccc1)Cc1ccccc1)c1ccc(F)cc1	hcDAF12 agonist 6.8 | LXR ag inactive | hcDAF12 ag inactive
Cc1ccc(-c2cc3onc(-c4ccccc4)c3c(=O)n2C)cc1	none
COc1cccc(-c2nnc(Nc3nc4c(F)cccc4s3)o2)c1	hcDAF12 agonist 8.3 | LXR ag inactive | hcDAF12 ag 6.8
O=C(/C=C/c1ccco1)NC(=S)Nc1ccccc1O	hcDAF12 agonist 6.8 (no result: DAX1 inh-2) | LXR ag inactive | hcDAF12 ag inactive
CCOC(=O)c1cc(C#N)c(SCC(=O)O)[nH]c1=O	none
COc1ccccc1-n1cc2ccc([N+](=O)[O-])cc2n1	hcDAF12 agonist 8.6 | LXR ag inactive | hcDAF12 ag 6.6
O=c1c2c(n3nnnc3n1Cc1ccc(Cl)cc1)-c1ccccc1CC21CCCC1	none (no result: DAX1 inh-2)
